Data as given in PubChem BioAssay (NCATS).
Records with an inconclusive call do not appear. The source made the active and inactive calls. Calls follow the shape of the dose curve; as a rule, active = well fitted inhibition curve with a large enough effect; inconclusive = small, poorly fitted or top-dose-only effect; inactive = flat fitted curve, though single readings scatter.

Columns and labels:
Assay in all cases: qHTS profiling for inhibitors of Plasmodium falciparum proliferation (AID 504749); also: nearly all actives have a fitted effect of over 60% in size
Settings in all cases: P. falciparum in erythrocytes, SYBR Green DNA, 72 h; series mostly up to 28.7 µM
CP265 = test system: CP265
Summary of the method: (§1)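 SYBR Green fluorescence (ex 485 nm, em 535 nm) reports parasite DNA after 72 h compound exposure of infected red cells at 0.3% parasitemia, 2.5% hematocrit; signal normalized to 0.29 uM artemisinin and vehicle wells.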

CP266 = test system: CP266
Summary of the method: as §1

CP268 = test system: CP268
Summary of the method: as §1

CP269 = test system: CP269
Summary of the method: as §1

CP286 = test system: CP286
Summary of the method: as §1

CP291 = test system: CP291
Summary of the method: as §1

CP297 = test system: CP297
Summary of the method: as §1

CP305 = test system: CP305
Summary of the method: as §1

CP325 = test system: CP325
Summary of the method: as §1

CP329 = test system: CP329
Summary of the method: as §1

CP335 = test system: CP335
Summary of the method: as §1

DIV14 = test system: DIV14
Summary of the method: as §1

DIV17 = test system: DIV17
Summary of the method: as §1

DIV30 = test system: DIV30
Summary of the method: as §1

Dd2 = test system: Dd2
Summary of the method: as §1

ECU = test system: ECU
Summary of the method: as §1

HB3 = test system: HB3
Summary of the method: as §1

ICS = test system: ICS
Summary of the method: as §1

N140 = test system: N140
Summary of the method: as §1

P93_24 = test system: P93_24
Summary of the method: as §1

P94_40 = test system: P94_40
Summary of the method: as §1

PAD = test system: PAD
Summary of the method: as §1

PC15 = test system: PC15
Summary of the method: as §1

PC26 = test system: PC26
Summary of the method: as §1

SC27B = test system: SC27B
Summary of the method: as §1

TAB109 = test system: TAB109
Summary of the method: as §1

TAB113 = test system: TAB113
Summary of the method: as §1

TAB165 = test system: TAB165
Summary of the method: as §1

W2 = test system: W2
Summary of the method: as §1

Measured: Potency
Potency is read from the fitted curve at half-maximal effect.

C/C=C\C[C@H](C)[C@H](O)[C@H]1C(=O)N[C@@H](CC)C(=O)N(C)CC(=O)N(C)[C@@H](CC(C)C)C(=O)N[C@@H](C(C)C)C(=O)N(C)[C@@H](CC(C)C)C(=O)N[C@@H](C)C(=O)N[C@@H](C)C(=O)N(C)[C@@H](CC(C)C)C(=O)N(C)[C@@H](CC(C)C)C(=O)N(C)[C@@H](C(C)C)C(=O)N1C
active: CP265 3.55 µM | CP266 10.7 µM | CP268 15.1 µM | CP269 6.01 µM | CP286 7.08 µM | CP291 10.7 µM | CP297 4.78 µM | CP305 6.01 µM | CP325 7.57 µM | CP329 6.01 µM | CP335 4.26 µM | DIV14 6.75 µM | DIV17 8.49 µM | DIV30 13.5 µM | Dd2 5.01 µM | ECU 2.24 µM | HB3 7.08 µM | ICS 3.98 µM | N140 2.82 µM | P93_24 5.01 µM | P94_40 5.01 µM | PAD 3.55 µM | PC15 11.2 µM | PC26 6.75 µM | SC27B 2.82 µM | TAB109 3.55 µM | TAB113 3.55 µM | TAB165 4.47 µM | W2 1.9 µM
